Data on 23 compounds can be found in PubChem BioAssay (NCATS).

Inconclusive results are not listed. Activity calls are given as the source filed them. The call rests on the fitted dose curve; in most records, active means well fitted curve in the direction sought with a large enough effect; inconclusive means small, poorly fitted or top-dose-only effect, or another doubt; inactive means no such curve, though single readings can be large; an effect the other way counts as inactive or inconclusive.

Experiment [1] can be described thus: qHTS of pediatric cancer cell lines to identify multiple opportunities for drug repurposing: Primary screen for U-2 OS cells (AID 1347096). Further: nearly all actives have a fitted effect of over 50% in size. The gist of the method: (§1)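 Cells (500-1,000/well) rested 5 h, then received compounds for 48 h; metabolically active cells were measured by CellTiter-Glo luminescence. Final concentrations spanned up to 46 µM (MIPE, 11-point) or 0.59 nM-46 µM (NPC, 8-point) in primary screens, 11-point in follow-ups.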

The nature of experiment [2]: qHTS of pediatric cancer cell lines to identify multiple opportunities for drug repurposing: Primary screen for Saos-2 cells (AID 1347097). Further: nearly all actives have a fitted effect of over 40% in size. The method in brief: (§2)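 Following a 5-hour attachment period, cells at 500-1,000/well received compounds and were cultured for 48 hours. CellTiter-Glo was added and luminescence read to estimate viable, metabolically active cells.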

A short description of experiment [3]: qHTS of pediatric cancer cell lines to identify multiple opportunities for drug repurposing: Primary screen for SK-N-SH cells (AID 1347098). Further: nearly all actives have a fitted effect of over 65% in size. The gist of the method: as §1
Experiment [4] is described as follows: qHTS of pediatric cancer cell lines to identify multiple opportunities for drug repurposing: Primary screen for NB1643 cells (AID 1347099). Further: nearly all actives have a fitted effect of over 50% in size. The method in brief: as §2
Experiment [5] is described as follows: qHTS of pediatric cancer cell lines to identify multiple opportunities for drug repurposing: Primary screen for LAN-5 cells (AID 1347100). The method in brief:
as §1

Experiment [6] in a line: qHTS of pediatric cancer cell lines to identify multiple opportunities for drug repurposing: Primary screen for BT-12 cells (AID 1347101). Further: nearly all actives have a fitted effect of over 25% in size. The gist of the method: as §1
Experiment [7] is described as follows: qHTS of pediatric cancer cell lines to identify multiple opportunities for drug repurposing: Primary screen for Rh18 cells (AID 1347102). Further: nearly all actives have a fitted effect of over 65% in size. The gist of the method:
as §1

Experiment [8] can be described thus: qHTS of pediatric cancer cell lines to identify multiple opportunities for drug repurposing: Primary screen for OHS-50 cells (AID 1347103). Further: nearly all actives have a fitted effect of over 40% in size. The method in brief: as §1
Experiment [9] in a line: qHTS of pediatric cancer cell lines to identify multiple opportunities for drug repurposing: Primary screen for RD cells (AID 1347104). Further: nearly all actives have a fitted effect of over 55% in size. The gist of the method:
as §2

Experiment [10] in a line: qHTS of pediatric cancer cell lines to identify multiple opportunities for drug repurposing: Primary screen for MG 63 (6-TG R) cells (AID 1347105). Further: nearly all actives have a fitted effect of over 50% in size. The method in brief:
as §2
Potency means the concentration at half of the fitted maximal effect.

As for `O=C1C(CCS(=O)c2ccccc2)C(=O)N(c2ccccc2)N1c1ccccc1` (stereo not given), the Potency result in experiment [1], in [2], in [3], in experiment [4], in [5] and in experiment [6] was “inactive” in each case. Also, the Potency result in experiment [7], in experiment [8], in [9] and in experiment [10] was “inactive” in each case.
Consider `Cc1cccc(C)c1NC(=O)c1ccccc1C(=O)O`, for which the Potency entry in experiment [1], in [2], in experiment [3], in experiment [4], in experiment [5] and in experiment [6] was “inactive” in each case. Further, the Potency result in experiment [7], in [8], in experiment [9] and in [10] was “inactive” throughout.
Regarding `Nc1ccc(S(=O)(=O)NCc2ccccc2)cc1`, the Potency result in experiment [1], in experiment [2], in experiment [3], in experiment [4], in experiment [5] and in experiment [6] was “inactive” each time. Besides, the Potency entry in [7], in experiment [8], in experiment [9] and in experiment [10] was “inactive” in each case.
Turning to `CN(C)CCOC(c1ccc(Cl)cc1)c1ccccn1` (stereo not given), the Potency result in experiment [1], in [2], in experiment [3], in [4], in experiment [5] and in [6] was “inactive” in each case. Further, the Potency entry in experiment [7], in [8], in [9] and in experiment [10] was “inactive” in each case.
With `Cc1ncc(CO)c(C=O)c1O`, the Potency entry in experiment [1], in experiment [2], in experiment [3], in [4], in [5] and in experiment [6] was “inactive” each time. For the same compound, the Potency result in experiment [7], in experiment [8], in [9] and in experiment [10] was “inactive” in each case.
`FC1(F)C(F)(F)C(F)(F)C2(F)C(F)(F)C(F)(F)C(F)(F)C(F)(F)C2(F)C1(F)F` (stereo not given): the Potency result in experiment [1], in experiment [2], in experiment [3], in experiment [4], in [5] and in [6] was “inactive” each time. Besides, the Potency entry in [7], in [8], in [9] and in [10] was “inactive” in each case.
As to `CC1=C(C(=O)O)N2C(=O)[C@@H](NC(=O)[C@H](N)c3ccccc3)[C@H]2SC1`, the Potency result in [1], in [2], in [3], in [4], in experiment [5] and in experiment [6] was “inactive” throughout. Also, the Potency result in experiment [7], in experiment [8], in [9] and in experiment [10] was “inactive” in each case.
Turning to `CC(C)(C)NC[C@H](O)COc1nsnc1N1CCOCC1`, the Potency entry in [1], in experiment [2], in [3], in experiment [4], in experiment [5] and in [6] was “inactive” in each case. Moreover, the Potency result in experiment [7], in [8], in experiment [9] and in [10] was “inactive” each time.
As to `C[C@@]12C(=O)OC(=O)[C@]1(C)C1CCC2O1`, the Potency is 3350 nM (active) in experiment [1]; 1500 nM (active) in [2]; 3440 nM (active) in experiment [3]; 1190 nM (active) in experiment [4]; 2660 nM (active) in [5]; 6920 nM (active) in experiment [6]. Moreover, the Potency in experiment [7] is 1880 nM (active); in experiment [8], 1740 nM (active); in experiment [9], 4730 nM (active); in [10], 1680 nM (active).
With `O=C(O)CCNC(=O)c1ccccc1`, the Potency result in [1], in [2], in [3], in experiment [4], in experiment [5] and in experiment [6] was “inactive” each time. In addition, the Potency result in experiment [7], in [8], in experiment [9] and in experiment [10] was “inactive” each time.
`C[N+]12CCC(CC1)C(OC(=O)C(O)(c1ccccc1)c1ccccc1)C2` (stereo not given): the Potency entry in experiment [1], in experiment [2], in experiment [3], in experiment [4], in [5] and in experiment [6] was “inactive” each time. Besides, the Potency entry in [7], in experiment [8], in experiment [9] and in experiment [10] was “inactive” each time.
`COc1ccccc1N1CCN(CCCCNC(=O)c2ccc(-c3ccc(C(C)=O)cc3)cc2)CC1`: the Potency result in experiment [1], in [2], in experiment [3], in experiment [4], in experiment [5] and in experiment [6] was “inactive” in each case. Also, the Potency entry in [7], in experiment [8], in experiment [9] and in experiment [10] was “inactive” in each case.
Consider `CN(C)CCN1C(=O)c2ccccc2N(C)c2ccccc21`, for which the Potency result in experiment [1], in experiment [2], in experiment [3], in [4], in experiment [5] and in experiment [6] was “inactive” in each case. Also, the Potency result in experiment [7], in experiment [8], in [9] and in experiment [10] was “inactive” in each case.
Regarding `Cc1ccc(S(=O)(=O)NC(=O)NC2CCCC2)cc1`, the Potency result in [1], in [2], in experiment [3], in [4], in experiment [5] and in experiment [6] was “inactive” in each case. For the same compound, the Potency entry in experiment [7], in experiment [8], in experiment [9] and in [10] was “inactive” in each case.
Consider `O=C(O)CCC(=O)Nc1ccc(S(=O)(=O)Nc2nccs2)cc1`, for which the Potency result in experiment [1], in experiment [2], in experiment [3], in experiment [4], in [5] and in experiment [6] was “inactive” throughout. The Potency entry in experiment [7], in experiment [8], in [9] and in [10] was “inactive” in each case.
`C/C=C/c1ccc(O)c(OC)c1`: the Potency result in [1], in [2], in [3], in experiment [4], in [5] and in [6] was “inactive” throughout. Further, the Potency entry in [7], in [8], in experiment [9] and in experiment [10] was “inactive” in each case.
On to `NCCNc1cccc2ccccc12`, for which the Potency result in experiment [1], in [2], in [3], in [4], in experiment [5] and in experiment [6] was “inactive” each time. The Potency entry in experiment [7], in experiment [8], in experiment [9] and in [10] was “inactive” in each case.
As to `CC(C(=O)O)c1cccc(Oc2ccccc2)c1` (stereo not given), the Potency entry in experiment [1], in experiment [2], in [3], in experiment [4], in [5] and in [6] was “inactive” in each case. In addition, the Potency entry in experiment [7], in experiment [8], in [9] and in [10] was “inactive” in each case.
`CC(=O)OCC1=C(C(=O)O)N2C(=O)[C@@H](NC(=O)CSc3ccncc3)[C@H]2SC1`: the Potency result in experiment [1], in experiment [2], in experiment [3], in [4], in experiment [5] and in [6] was “inactive” in each case. In addition, the Potency result in [7], in experiment [8], in [9] and in experiment [10] was “inactive” in each case.
On to `OC1C(O)C(O)C(O)C(O)C1O` (stereo not given), for which the Potency entry in [1], in experiment [2], in experiment [3], in experiment [4], in [5] and in experiment [6] was “inactive” each time. Further, the Potency result in experiment [7], in [8], in experiment [9] and in [10] was “inactive” throughout.
For the compound `CCCCCCCCCCCCCC(=O)OC(C)C`, the Potency result in [1], in [2], in experiment [3], in experiment [4], in experiment [5] and in experiment [6] was “inactive” in each case. Moreover, the Potency result in experiment [7], in experiment [8], in experiment [9] and in experiment [10] was “inactive” in each case.
Take `CC[N+](C)(CC)CCOC(=O)C(O)(c1ccccc1)C1CCCCC1` (stereo not given): the Potency entry in experiment [1], in experiment [2], in experiment [3], in experiment [4], in experiment [5] and in [6] was “inactive” each time. Besides, the Potency result in experiment [7], in experiment [8], in [9] and in experiment [10] was “inactive” throughout.
On to `Cc1cn([C@H]2C[C@H](F)[C@@H](CO)O2)c(=O)[nH]c1=O`, for which the Potency entry in experiment [1], in [2], in [3], in [4], in experiment [5] and in experiment [6] was “inactive” in each case. Also, the Potency result in experiment [7], in experiment [8], in experiment [9] and in [10] was “inactive” in each case.
